From PubChem BioAssay
D2 PAM-1 – HTS Assay for Positive Allosteric Modulators of the Human D2 Dopamine Receptor: Primary Screen for Potentiators; D(2) dopamine receptor (Homo sapiens), P14416; HEK293 T-REx D2, calcium flux, EC20 dopamine potentiation; potentiation, % at 10 µM; 0.34% of 340,000 active;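 active means potentiation over 3 SD above the plate norm, cut at about 30% in these data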; further: 0% is about no effect
Target sequence (P14416 whole entry, looked up): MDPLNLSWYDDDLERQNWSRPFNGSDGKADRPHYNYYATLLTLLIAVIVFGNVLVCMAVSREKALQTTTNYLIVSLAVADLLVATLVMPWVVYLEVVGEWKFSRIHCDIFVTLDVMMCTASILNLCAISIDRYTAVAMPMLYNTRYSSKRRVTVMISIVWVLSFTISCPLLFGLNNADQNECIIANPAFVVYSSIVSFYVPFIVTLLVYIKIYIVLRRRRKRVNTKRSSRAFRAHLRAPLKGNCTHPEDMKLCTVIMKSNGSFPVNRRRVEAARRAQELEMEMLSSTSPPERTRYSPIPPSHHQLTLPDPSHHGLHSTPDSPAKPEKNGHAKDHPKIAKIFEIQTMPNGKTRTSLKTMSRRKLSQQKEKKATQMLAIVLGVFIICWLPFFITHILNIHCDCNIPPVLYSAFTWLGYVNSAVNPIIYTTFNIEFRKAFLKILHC
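Calcium flux readout, no-wash dye, 1 read/s. Inducible HEK293 Trex D2 line, overnight 30 C. Compound alone 180 s (agonist flags), then EC20 dopamine, another 180 s to score potentiation.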
D2 PAM-2 – Beta-Arrestin HTS for Positive Allosteric Modulators of the Human D2 Dopamine Receptor: Potentiators. D(2) dopamine receptor (Homo sapiens), P14416. 0.23% of 360,000 active. AID 624464, 2012. DiscoveRx D2 beta-arrestin cells, luminescence, 90 min; 100% = 57 uM dopamine signal. potentiation, % (concentration not given with the values); in the data active means potentiation above about 50%; inconclusive means mostly about 30% to 49%
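D2 cells co-treated with compound plus 50 nM dopamine (EC20) for 90 min at 37 deg C to detect potentiation. Beta-arrestin recruitment was read as enzyme-fragment luminescence after 1 h at ambient temperature. Full response was set by 57 uM dopamine.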
D2 ag-1 – Beta-Arrestin HTS for Positive Allosteric Modulators of the Human D2 Dopamine Receptor: Agonists; D(2) dopamine receptor (Homo sapiens), P14416; DiscoveRx PathHunter D2 beta-arrestin, luminescence, 90 min; 100% = 57 uM dopamine signal; activation, % (no concentration beside the values); 0.084% of 360,000 active; in the data active means activation above about 40%; inconclusive means between about 15% and that limit
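DiscoveRx PathHunter D2 beta-arrestin cells (2,100/well) attached overnight, then compound-stimulated 90 min at 37 C in HBSS/10 mM HEPES/0.1% Tween-20 buffer; beta-galactosidase complementation read by luminescence after 1 h at ambient temperature. Dopamine 57 uM final (EC100) as control.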
D2 antagonist – HTS Assay for Allosteric Antagonists of the Human D2 Dopamine Receptor: Primary Screen for Antagonists. D(2) dopamine receptor (Homo sapiens), P14416. 2% of 340,000 active. HEK293 TREx D2 cells, calcium flux, dopamine EC80. inhibition, % at 10 µM; in the data active means inhibition above about 30%; inactive means below that, where a call was filed; further: 0% is about no effect
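Tetracycline-induced HEK293 T-REx cells expressing D2 force-coupled to calcium signalling were dye-loaded, exposed to compound for 180 s, then challenged with an EC80 of dopamine; calcium flux was followed kinetically for a further 180 s.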
D2 ag-2 – HTS Assay for Allosteric Agonists of the Human D2 Dopamine Receptor: Primary Screen for Agonists. activation, % at 2 µM. AID 485358, 2010. 0.53% of 340,000 active. HEK293 T-REx D2 cells, calcium flux agonist mode;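 active means activation over 3 SD above normal in the single-dose calcium agonist read, cut at about 30% in these data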; further: 0% is about no effect
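Tetracycline-induced HEK293 T-REx cells with force-coupled D2 receptor, plated overnight at 30 C, loaded with no-wash calcium dye. After a 10 s baseline, compound was pin-added and calcium flux read kinetically for 180 s; calcium rises flagged agonists.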
* = called active by the depositor; ? = inconclusive; . = no result given. Hits are enriched below; roughly 2.4% of the tested compounds scored in any of these assays.

SMILES	D2 PAM-1	D2 PAM-2	D2 ag-1	D2 antagonist	D2 ag-2
CCOc1ccc(C(=O)NC2CC3CCCC(C2)N3Cc2ccccc2)cc1 (stereo unspecified)	.	-16	-5	.	.
Cc1cc2oc(C(=O)Nc3ccc(S(=O)(=O)Nc4nccs4)cc3)cc(=O)c2cc1Cl	-4	-3	-2	34*	0
CCCCn1c(CNC(=O)CCC)nc2ccccc21	-2	-12	-3	34*	-1
Cn1c(CN2CCCCC2)nc2cc(NC(=O)c3cccc(Br)c3)ccc21	-7	-6	-2	9	-1
COc1ccc(OCCN2C(=O)NC(C)(c3ccc(C)cc3)C2=O)cc1 (stereo unspecified)	66*	1	0	17	0
Cc1ccc(NC(=O)Cn2cc(C(=O)C3CCCCC3)c3ccccc32)cc1	5	.	.	.	.
Cc1ccsc1C(=O)C1CCCN(Cc2cc(F)ccc2-n2cccn2)C1 (stereo unspecified)	-17	-43	-6	34*	2
CC1CN(CC(=O)c2c(N)n(Cc3ccccc3)c(=O)n(C)c2=O)CC(C)O1 (stereo unspecified)	6	1	-1	36*	2
CCCSc1nc2c(cnn2-c2ccccc2)c(=O)[nH]1	41*	-5	-4	3	-1
O=C(NC1(C(F)(F)F)NC(=O)N(CCc2ccccc2)C1=O)c1ccccc1Cl (stereo unspecified)	-23	.	.	.	-1
Cc1ccccc1C(=O)Nc1nc(-c2ccc(Br)cc2)ns1	-18	.	.	.	0
CCN(CC)C(=O)CSc1nnc(-c2ccc(S(=O)(=O)N3CCOCC3)cc2)n1C	-2	-3	-1	20	0
COc1cc(OC)c(N(C)C(=O)C2CCCN(c3ncnc4c3nc3n4CCCCC3)C2)cc1Cl (stereo unspecified)	3	.	.	.	-1
COc1ccc(NC(=O)c2cc(-c3ccc(F)cc3)no2)cc1OC	-20	.	.	.	0
COc1ccc(C(C)=O)cc1CC(=O)Nc1cccc(S(=O)(=O)N2CCOCC2)c1	-11	-1	-2	33*	0
COc1cccc(OCC(=O)Nc2ccc(OC)c(OC)c2)c1	32*	-1	0	-13	-2
CC(NCC(=O)Nc1cc(S(=O)(=O)N2CCOCC2)ccc1N1CCOCC1)c1ccco1 (stereo unspecified)	8	-2	5	64*	1
CC(C)CCNC(=O)C1CCN(c2nnc(-n3cccc3)s2)CC1	8	-3	-3	-7	1
CCS(=O)(=O)c1ccc2oc(SCC(=O)NCCC3=CCCCC3)nc2c1	-1	-3	-1	68*	-1
CSc1ccc(CCNC(=O)C(C)n2nc(C)c3sc4ccccc4c3c2=O)cc1 (stereo unspecified)	-15	.	.	.	1
O=C(OCC(=O)N1CCN(c2ccccc2)CC1)c1cccc([N+](=O)[O-])c1	-17	-9	-4	30*	-2
COc1cc2c(cc1OC)CN(C(=O)CSc1nc(C)cc(C)c1C#N)CC2	34*	-11	-3	12	0
CS(=O)(=O)Oc1ccc2c(c1)O/C(=C\C=C\c1ccccc1)C2=O	-3	-3	3	38*	3
O=C1CC(c2ccccc2)CC(=NCCO)/C1=C(\O)CCCN1C(=O)c2ccccc2C1=O (stereo unspecified)	51*	0	1	2	0
